PubChem BioAssay (Tox21)
Records with an inconclusive call do not appear. Active and inactive are the calls of the source. Unless noted, calls follow the shape of the full dose curve.

How the values were obtained:
[1] = Nuclear factor erythroid 2-related factor 2/antioxidant responsive element (Nrf2/ARE) small molecule agonists: qHTS cell viability counter screen in human keratinocytes (AID 1919968; active = well fitted curve in the direction sought with a large enough effect in the repeat runs; an effect the other way counts as inactive or inconclusive; also: nearly all actives have a fitted effect of over 55% in size; also: potency is read from the fitted curve at half-maximal effect)
Outline: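 Cytotoxicity was multiplexed with the Nrf2/ARE luciferase assay in the same wells. Stably transfected HaCaT keratinocytes were treated with test compounds for 23 h at 37 C. Cell viability was then measured by CellTiter-Fluor fluorescence.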

[2] = Nuclear factor erythroid 2-related factor 2/antioxidant responsive element (Nrf2/ARE) small molecule agonists: luciferase reporter gene qHTS assay in human keratinocytes (AID 1919969); also: nearly all actives have a fitted effect of over 35% in size; also: potency is read from the fitted curve at half-maximal effect
[3] = biological target: Gonadotropin-releasing hormone receptor (Homo sapiens) (UniProt P30968); experiment: Human gonadotropin-releasing hormone receptor (GnRHR) small molecule agonists, calcium flux assay in GnRHR-HEK293 cells (AID 1920063); also: nearly all actives have a fitted effect of over 35% in size; also: potency is read from the fitted curve at half-maximal effect
Outline: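 Agonist activity was measured as intracellular calcium flux in HEK293 cells engineered to stably express human GnRHR. After dye loading for 1 hour at 37 C, compounds in DMSO were added and fluorescence was followed for 3 minutes.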

[4] = biological target: KiSS-1 receptor (Homo sapiens) (UniProt Q969F8); experiment: Human kisspeptin (KISS1R) small molecule agonists, calcium flux assay in KISS1R-HEK293 cells (AID 1920064; active = well fitted curve in the direction sought with a large enough effect in the repeat runs; an effect the other way counts as inactive or inconclusive; also: potency is read from the fitted curve at half-maximal effect)
Outline: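 Agonist activity is monitored as intracellular calcium rise in engineered HEK293 cells carrying human KISS1R. Cells are dye-loaded for 1 h at 37 C before compound addition, and fluorescence is recorded for 3 min.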

[5] = G protein-coupled receptor (GPCR) small molecule agonists, calcium flux assay: HEK293 wild type cell line counter screen (AID 1920065); also: potency is read from the fitted curve at half-maximal effect
Outline: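 Seed cells, incubate 18 h (37 C, 5% CO2); add calcium dye, 1 h at 37 C; pin-transfer compounds, ATP control or DMSO; read fluorescence 480/540 nm each second for 3 min.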

[6] = p53 small molecule agonists, cell-based qHTS assay with rat liver microsomes (AID 1963578); also: potency is read from the fitted curve at half-maximal effect
Outline: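 p53RE-bla cells, 4,000/well, pre-incubated 5 h, then given compounds plus rat liver microsomes (0.5 mg/mL final) and NADPH (0.5 mg/mL final). Incubation 16 h at 37 C; beta-lactamase reporter read by LiveBLAzer fluorescence after 2 h at room temperature.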

[7] = p53 small molecule agonists, cell-based qHTS assay with rat liver microsomes: qHTS cell viability counter screen (AID 1963580); also: nearly all actives have a fitted effect of over 45% in size
Outline: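 Rat liver microsome (0.5 mg/mL final) and NADPH (0.5 mg/mL final) co-incubation with compounds for 16 h at 37 C on HCT-116 p53RE-bla cells; cytotoxicity taken from intracellular ATP luminescence.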

[8] = biological target: 5-hydroxytryptamine receptor 2A (Homo sapiens) (UniProt P28223); experiment: 5-hydroxytryptamine receptor 2A (HTR2A) small molecule antagonists, cell-based qHTS assay (AID 1963586); also: nearly all actives have a fitted effect of over 45% in size; also: potency is read from the fitted curve at half-maximal effect
Outline: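 CHO cells stably expressing human HTR2A were plated for 18 h at 37 C, then loaded with calcium dye for 1 h. Compounds were preincubated 5 min at room temperature before DOI (4 nM solution) was added. Kinetic fluorescence was read for 3 min.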

[9] = biological target: 5-hydroxytryptamine receptor 2A (Homo sapiens) (UniProt P28223); experiment: 5-hydroxytryptamine receptor 2A (HTR2A) small molecule agonists, cell-based qHTS assay (AID 1963587); also: nearly all actives have a fitted effect of over 30% in size; also: potency is read from the fitted curve at half-maximal effect
Outline: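 Kinetic calcium-flux fluorescence (2 min, 1 sec intervals) after compound addition in agonist mode. HTR2A-CHO cells were cultured 18 h, then dye-loaded 1 h at 37 C.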

[10] = biological target: Muscarinic acetylcholine receptor M1 (Homo sapiens) (UniProt P11229); experiment: Cholinergic receptor muscarinic 1 (CHRM1) small molecule antagonists, cell-based qHTS assay (AID 1963588); also: nearly all actives have a fitted effect of over 40% in size; also: potency is read from the fitted curve at half-maximal effect
Outline: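 Compounds were tested at 15 concentrations in three independent runs. Dye-loaded CHRM1-CHO cells were exposed 5 min at room temperature before stimulation by acetylcholine added at 50nM. Intracellular calcium was read kinetically on FDSS for 3 min.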

[11] = biological target: Muscarinic acetylcholine receptor M1 (Homo sapiens) (UniProt P11229); experiment: Cholinergic receptor muscarinic 1 (CHRM1) small molecule agonists, cell-based qHTS assay (AID 1963589); also: nearly all actives have a fitted effect of over 35% in size; also: potency is read from the fitted curve at half-maximal effect
Outline: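 Cells were plated and incubated 18 h at 37 C/5% CO2, loaded with calcium dye for 1 h at 37 C, then treated with compounds in DMSO. Fluorescence was recorded kinetically at 1 sec intervals.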

[12] = cAMP Responsive Elements (CRE) small molecule agonists, cell-based qHTS assay (AID 1963590)
Outline: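 Cells carrying a CRE-driven beta-lactamase reporter (HEK 293T) are seeded, incubated overnight (18 h), and treated with test compounds for 3 h at 37 C; reporter activity is then detected with a FRET substrate after 2 h at room temperature.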

[13] = cAMP Responsive Elements (CRE) small molecule antagonists, cell-based qHTS assay (AID 1963591; active = well fitted inhibition curve with a large enough effect in the signal ratio in the repeat runs, not every such curve was filed as active; the % refers to the signal ratio)
Outline: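 Cells (CRE-bla HEK 293T, DMEM with 10% dialyzed FBS and 25 mM HEPES) are seeded and incubated 18 h. Compounds are added with NKH477 agonist at 0.25 uM final for 3 h, then FRET substrate for 2 h.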

[14] = biological target: Beta-2 adrenergic receptor (Homo sapiens) (UniProt P07550); experiment: Adrenergic beta2 receptor (ADRB2) small molecule antagonists, cell-based qHTS assay (AID 1963592); also: series mostly up to about 92 µM; nearly all actives have a fitted effect of over 50% in size
Outline: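 Assay format: CHO-ADRB2 cells, 18-20hr seeding at 37C/5% CO2, then compound plus 1nM isoproterenol agonist mix for 0.5hr RT. Homogeneous time-resolved fluorescence cAMP detection after 1hr, expressed as 665/615 nm ratio.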

[15] = biological target: Beta-2 adrenergic receptor (Homo sapiens) (UniProt P07550); experiment: Adrenergic beta2 receptor (ADRB2) small molecule agonists, cell-based qHTS assay (AID 1963593); also: potency is read from the fitted curve at half-maximal effect;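 as to activation: CHO cells stably overexpressing human ADRB2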
Outline: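 CHO cells stably over-expressing ADRB2 were plated overnight at 37C, then dosed with compounds plus a stimulation mix containing 100uM IBMX and 25uM Ro-20-1724 for 0.5hr at room temperature. cAMP was measured by HTRF competition, 1hr.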

[16] = biological target: D(2) dopamine receptor (Homo sapiens) (UniProt P14416); experiment: Dopamine D2 receptor (DRD2) small molecule agonists, cell-based qHTS assay (AID 1963594); also: nearly all actives have a fitted effect of over 35% in size
Outline: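 cAMP accumulation in DRD2-HEK293 cells measured by HTRF after 1 h detection; compounds added 10 min before NKH477 (200nM […]) forskolin-analogue stimulation, 30 min at room temperature, with Ro20-1724 present at 0.1 mM final.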

[17] = biological target: D(2) dopamine receptor (Homo sapiens) (UniProt P14416); experiment: Dopamine D2 receptor (DRD2) small molecule antagonists, cell-based qHTS assay (AID 1963595; active = well fitted inhibition curve with a large enough effect in the signal ratio in the repeat runs, with a control signal flat; the % refers to the signal ratio; also: potency is read from the fitted curve at half-maximal effect)
Outline: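 Antagonist mode in DRD2-HEK293 cells: after compound addition with 0.1 mM Ro20-1724, cells received quinpirole (12 nM) and NKH477 (200 nM) for 30 min at room temperature; HTRF cAMP read after 1 h detection.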

[18] = p53 small molecule agonists, cell-based qHTS assay with human liver microsomes: qHTS cell viability counter screen (AID 1963579); also: nearly all actives have a fitted effect of over 45% in size; also: potency is read from the fitted curve at half-maximal effect
Outline: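 p53RE-bla cells, 4,000/well, dosed 5 hours after plating, with human liver microsomes (0.5 mg/mL final) plus NADPH (0.5 mg/mL final), 16 hours at 37 C. Viability read as CellTiter-Glo luminescence after 30 min at room temperature.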

[19] = p53 small molecule agonists, cell-based qHTS assay: qHTS cell viability counter screen (AID 1963581); also: nearly all actives have a fitted effect of over 45% in size; also: potency is read from the fitted curve at half-maximal effect
Outline: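 Viability was counter-screened in parallel with the p53 agonist reporter by measuring intracellular ATP luminescence in the same HCT-116 p53RE-bla wells after 16 h compound treatment at 37 C.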

[20] = p53 small molecule agonists, cell-based qHTS assay (AID 1963582; active = well fitted activation curve with a large enough effect in the signal ratio in the repeat runs, not every such curve was filed as active; the % refers to the signal ratio)
Outline: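 Cells carrying a p53-responsive bla reporter are treated with test compounds for 16 h at 37 C; beta-lactamase activity is then detected with LiveBLAzer B/G FRET substrate after 2 h at room temperature.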

Measured: Potency

Sequence of Gonadotropin-releasing hormone receptor (Homo sapiens) (P30968 whole entry, looked up): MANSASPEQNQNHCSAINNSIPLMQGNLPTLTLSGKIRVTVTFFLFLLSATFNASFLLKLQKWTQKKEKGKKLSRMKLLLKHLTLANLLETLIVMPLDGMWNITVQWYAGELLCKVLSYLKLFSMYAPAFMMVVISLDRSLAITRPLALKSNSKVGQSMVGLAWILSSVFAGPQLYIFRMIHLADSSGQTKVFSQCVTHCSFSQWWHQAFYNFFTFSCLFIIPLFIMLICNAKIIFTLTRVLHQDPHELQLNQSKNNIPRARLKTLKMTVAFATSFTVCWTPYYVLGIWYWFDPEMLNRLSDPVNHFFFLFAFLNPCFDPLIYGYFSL
Sequence of Muscarinic acetylcholine receptor M1 (Homo sapiens) (P11229 whole entry, looked up): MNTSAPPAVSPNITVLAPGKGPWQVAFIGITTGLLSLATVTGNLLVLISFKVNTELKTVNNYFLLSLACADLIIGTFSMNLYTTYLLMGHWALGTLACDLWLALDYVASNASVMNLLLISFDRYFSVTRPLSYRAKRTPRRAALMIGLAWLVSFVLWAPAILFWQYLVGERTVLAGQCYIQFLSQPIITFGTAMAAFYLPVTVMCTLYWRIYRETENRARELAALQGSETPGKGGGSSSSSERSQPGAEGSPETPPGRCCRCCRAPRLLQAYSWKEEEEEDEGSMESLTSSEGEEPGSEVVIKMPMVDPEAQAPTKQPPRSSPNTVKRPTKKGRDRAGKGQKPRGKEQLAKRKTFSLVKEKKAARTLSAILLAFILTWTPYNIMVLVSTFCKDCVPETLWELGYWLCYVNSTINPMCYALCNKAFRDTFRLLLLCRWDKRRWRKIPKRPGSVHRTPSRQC
Sequence of Beta-2 adrenergic receptor (Homo sapiens) (P07550 whole entry, looked up): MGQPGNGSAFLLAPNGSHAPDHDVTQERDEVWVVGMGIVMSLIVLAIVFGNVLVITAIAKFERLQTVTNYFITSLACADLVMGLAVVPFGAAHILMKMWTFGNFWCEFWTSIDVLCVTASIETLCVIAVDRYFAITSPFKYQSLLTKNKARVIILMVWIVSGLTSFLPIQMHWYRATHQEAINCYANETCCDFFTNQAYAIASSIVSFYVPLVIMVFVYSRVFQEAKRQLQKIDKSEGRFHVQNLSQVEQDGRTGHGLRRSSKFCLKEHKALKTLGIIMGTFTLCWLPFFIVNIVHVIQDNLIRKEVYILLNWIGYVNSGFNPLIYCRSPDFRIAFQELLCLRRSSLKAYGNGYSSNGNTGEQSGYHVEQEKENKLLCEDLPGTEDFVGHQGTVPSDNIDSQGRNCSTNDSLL
Sequence of D(2) dopamine receptor (Homo sapiens) (P14416 whole entry, looked up): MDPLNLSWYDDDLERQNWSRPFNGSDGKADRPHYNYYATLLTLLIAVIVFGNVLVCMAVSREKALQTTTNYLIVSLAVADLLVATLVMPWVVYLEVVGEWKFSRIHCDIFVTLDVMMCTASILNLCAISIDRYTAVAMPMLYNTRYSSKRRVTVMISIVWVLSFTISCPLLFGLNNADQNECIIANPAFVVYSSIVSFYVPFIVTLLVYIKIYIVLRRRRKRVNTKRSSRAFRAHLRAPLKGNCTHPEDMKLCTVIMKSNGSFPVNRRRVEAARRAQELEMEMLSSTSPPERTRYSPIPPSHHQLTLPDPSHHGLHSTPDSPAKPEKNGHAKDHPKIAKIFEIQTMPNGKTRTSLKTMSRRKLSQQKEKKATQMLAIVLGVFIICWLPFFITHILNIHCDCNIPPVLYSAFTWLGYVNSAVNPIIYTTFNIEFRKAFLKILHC
Sequence of KiSS-1 receptor (Homo sapiens) (Q969F8 whole entry, looked up): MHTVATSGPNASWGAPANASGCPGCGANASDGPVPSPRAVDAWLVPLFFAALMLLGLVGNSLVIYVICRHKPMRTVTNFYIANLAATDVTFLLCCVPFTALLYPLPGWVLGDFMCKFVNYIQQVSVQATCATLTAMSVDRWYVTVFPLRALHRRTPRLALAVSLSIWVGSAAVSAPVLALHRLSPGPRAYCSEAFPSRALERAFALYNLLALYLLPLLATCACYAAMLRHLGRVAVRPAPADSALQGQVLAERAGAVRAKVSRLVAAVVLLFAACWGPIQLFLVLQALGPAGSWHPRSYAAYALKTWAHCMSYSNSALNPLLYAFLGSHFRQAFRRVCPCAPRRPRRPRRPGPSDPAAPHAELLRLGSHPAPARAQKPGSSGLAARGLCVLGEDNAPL
Sequence of 5-hydroxytryptamine receptor 2A (Homo sapiens) (P28223 whole entry, looked up): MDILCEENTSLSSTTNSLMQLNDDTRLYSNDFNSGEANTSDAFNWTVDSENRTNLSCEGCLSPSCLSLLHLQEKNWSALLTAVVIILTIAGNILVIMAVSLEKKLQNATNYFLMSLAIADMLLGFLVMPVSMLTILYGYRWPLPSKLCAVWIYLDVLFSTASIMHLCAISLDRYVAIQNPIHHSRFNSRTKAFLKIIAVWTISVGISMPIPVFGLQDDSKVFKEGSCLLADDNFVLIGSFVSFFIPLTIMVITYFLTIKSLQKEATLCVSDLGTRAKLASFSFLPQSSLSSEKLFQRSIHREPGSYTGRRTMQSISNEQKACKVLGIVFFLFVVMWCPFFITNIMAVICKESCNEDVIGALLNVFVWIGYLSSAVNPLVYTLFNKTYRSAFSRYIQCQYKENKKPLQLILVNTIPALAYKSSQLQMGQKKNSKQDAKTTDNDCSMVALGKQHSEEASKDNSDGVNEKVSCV

c1cc[n+]2c(c1)-c1cccc[n+]1CC2
not listed: [18] | [19] | [20]
inactive: all other assays above

COP(=S)(OC)Oc1ccc([N+](=O)[O-])c(C)c1
active: [19] 0.363 µM
not listed: [6] | [10] | [16]
inactive: all other assays above

Cc1nnc(-c2ccccc2)c(=O)n1N
not listed: [7] | [15]
inactive: all other assays above

COP(=S)(OC)Oc1ccc(S(N)(=O)=O)cc1
not listed: [6] | [14] | [15]
inactive: all other assays above

COP(=O)(OC)O/C(C)=C/C(=O)N(C)C
not listed: [6] | [9] | [10]
inactive: all other assays above

C=CCOC(=O)C(C)(C)OC(=O)c1cc(-n2c(=O)cc(C(F)(F)F)n(C)c2=O)ccc1Cl
not listed: [6] | [13] | [16]
inactive: all other assays above

CCC(C)(C)c1cc(-n2nc3ccccc3n2)c(O)c(C(C)(C)CC)c1
active: [10] 0.0956 µM
not listed: [6] | [20]
inactive: all other assays above

CCOC(=O)c1cn2nc(OP(=S)(OCC)OCC)cc2nc1C
not listed: [6] | [10] | [12] | [13] | [16]
inactive: all other assays above

Clc1ccccc1
not listed: [6] | [20]
inactive: all other assays above

CNC(=O)Oc1cccc(N=CN(C)C)c1
not listed: [6] | [8]
inactive: all other assays above

CCC#N
not listed: [6] | [20]
inactive: all other assays above

CN(C)[C@@H]1C(=O)C(C(N)=O)=C(O)[C@@]2(O)C(=O)C3=C(O)c4c(O)ccc(Cl)c4[C@@](C)(O)[C@H]3C[C@@H]12
inactive: [1] | [2] | [3] | [4] | [5] | [6] | [18] | [7] | [15] | [16] | [17]

CS(=O)(=O)c1cc(C(F)(F)F)ccc1C(=O)c1cnoc1C1CC1
not listed: [7] | [10] | [13] | [14] | [15] | [16] | [18]
inactive: all other assays above

COC(=O)/C=C(\C)OP(=O)(OC)OC
active: [15] 17.2 µM
not listed: [6] | [13] | [14]
inactive: all other assays above

CN1COCN(Cc2cnc(Cl)s2)/C1=N\[N+](=O)[O-]
not listed: [9] | [18]
inactive: all other assays above

CNC(=O)O/N=C(/CSC)C(C)(C)C
not listed: [6]
inactive: all other assays above

CCOP(=S)(OCC)Oc1cc(C)nc(N(CC)CC)n1
not listed: [6] | [8] | [12] | [13]
inactive: all other assays above

CCOP(=S)(OCC)Oc1ccc(Cl)cc1Cl
active: [18] 45.8 µM
not listed: [6]
inactive: all other assays above

BrCCCBr
not listed: [6] | [17] | [20]
inactive: all other assays above

O=P(O)(O)c1ccccc1
not listed: [6] | [20]
inactive: all other assays above

CNC(=O)Oc1cc(C)c(N(C)C)c(C)c1
not listed: [6] | [15]
inactive: all other assays above

CCOP(=S)(OCC)SCSCC
not listed: [6] | [20]
inactive: all other assays above

c1ccc2c(c1)[nH]c1cnccc12
active: [6] 36.4 µM
not listed: [8] | [18] | [20]
inactive: all other assays above

CNN
not listed: [6] | [20]
inactive: all other assays above

CN(C)S(=O)(=O)N(SC(F)(Cl)Cl)c1ccccc1
inactive: [6] | [19] | [20] | [8]
active: [1] 13.7 µM | [2] 4.86 µM | [3] 38.9 µM | [4] 54.9 µM | [5] 38.9 µM | [11] 43.6 µM | [17] 5.45 µM

[Cl][Sb]([Cl])[Cl]
active: [2] 27.3 µM
not listed: [12] | [18]
inactive: all other assays above

CC1N=C(N)OC1c1ccccc1 (stereo not drawn)
not listed: [16] | [17] | [18] | [20]
inactive: all other assays above

Oc1c(Cl)cccc1Cl
not listed: [6] | [20]
inactive: all other assays above

Cn1cc(C2=C(c3cn(C4CCN(Cc5ccccn5)CC4)c4ccccc34)C(=O)NC2=O)c2ccccc21
active: [1] 4.22 µM
not listed: [9] | [12] | [13] | [19] | [20]
inactive: all other assays above

Cc1c(Cl)c(=O)oc2cc(OP(=O)(OCCCl)OCCCl)ccc12
not listed: [6] | [12] | [13] | [15] | [16]
inactive: all other assays above

CNC(=O)Oc1cc(C)cc(C(C)C)c1
not listed: [6] | [15]
inactive: all other assays above

CCSCc1ccccc1OC(=O)NC
not listed: [6]
inactive: all other assays above

CC(Cc1ccc2c(c1)OCO2)NO (stereo not drawn)
active: [8] 0.91 µM | [9] 1.33 µM
not listed: [18]
inactive: all other assays above
